Laboratory results reported in PubChem BioAssay (NCI).
This is part of a sample that, as a whole, favours compounds with a hit. Of some 83,000 tested, about 20% had one in any assay.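 Growth was measured after 48 h exposure to one concentration of compound in 96-well plates. Values under 10 count as active.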 Unmarked numbers belong to inactive results. Activity calls are given as the source filed them.

Assays:
Test in all cases: NCI-60 one-dose screen, 48 h (100 = growth as untreated, 0 = no growth, -100 = all killed)
Conditions in all cases: 10 µM unless noted
DU-145 prostate = system: DU-145 prostate
K-562 leukemia = system: K-562 leukemia
MALME-3M melanoma = system: MALME-3M melanoma
MDA-MB-231 breast = system: MDA-MB-231 breast
RXF 393 renal = system: RXF 393 renal
SF-268 CNS = system: SF-268 CNS
SF-295 CNS = system: SF-295 CNS
SF-539 CNS = system: SF-539 CNS
UACC-257 melanoma = system: UACC-257 melanoma
M14 melanoma = system: M14 melanoma
HCT-15 colon = system: HCT-15 colon
HT29 colon = system: HT29 colon
SNB-75 CNS = system: SNB-75 CNS
SNB-19 CNS = system: SNB-19 CNS
U251 CNS = system: U251 CNS
PC-3 prostate = system: PC-3 prostate
SK-MEL-5 melanoma = system: SK-MEL-5 melanoma
UACC-62 melanoma = system: UACC-62 melanoma
LOX IMVI melanoma = system: LOX IMVI melanoma
SK-MEL-28 melanoma = system: SK-MEL-28 melanoma

SMILES	growth (DU-145 prostate)	growth (K-562 leukemia)	growth (MALME-3M melanoma)	growth (MDA-MB-231 breast)	growth (RXF 393 renal)	growth (SF-268 CNS)	growth (SF-295 CNS)	growth (SF-539 CNS)	growth (UACC-257 melanoma)	growth (M14 melanoma)	growth (HCT-15 colon)	growth (HT29 colon)	growth (SNB-75 CNS)	growth (SNB-19 CNS)	growth (U251 CNS)	growth (PC-3 prostate)	growth (SK-MEL-5 melanoma)	growth (UACC-62 melanoma)	growth (LOX IMVI melanoma)	growth (SK-MEL-28 melanoma)
O=C(COc1ccc(/C=C2\Oc3ccccc3C2=O)cc1)Nc1nc2ccccc2s1	-74.8% (active)	27.9%	24.5%	44.8%	14.2%	13.4%	628%	-88.3% (active)	110%	95.4%	98.2%	93.2%	-16.2% (active)	92.4%	4.73% (active)	13.7%	95.6%	82.4%	-71.7% (active)	–
C[C@H]1[C@H]2[C@H]3CC[C@@H]4[C@@]5(C)C/C(=C/c6cccnc6)C(=O)C(C)(C)[C@@H]5CC[C@@]4(C)[C@]3(C)CC[C@]23CO[C@]1(C)[C@@H](C(=O)/C=C\c1cccnc1)C3	-28.8% (active)	6.51% (active)	-33.5% (active)	-30.7% (active)	-91.8% (active)	7.1% (active)	6.07% (active)	-32.4% (active)	13.2%	-20.1% (active)	-15.3% (active)	26.4%	32.7%	2.48% (active)	-68% (active)	-3.56% (active)	-82.2% (active)	-25.6% (active)	-85.2% (active)	-17.8% (active)
COc1ccc2[nH]c(O)c(C(=Nc3ccc(N(C)C(=O)CN4CCN(C)CC4)cc3)c3ccccc3)c2c1	27.7%	5.35% (active)	43.5%	28.4%	-25.1% (active)	30.7%	48.3%	-38.9% (active)	65.9%	29.3%	24.7%	18%	-5.94% (active)	57.5%	45.1%	56.6%	67.3%	75.3%	9.09% (active)	–
COc1cc(C2CC(c3cc(OC)c(OCCCOc4ccc(-n5c(/C=C/c6ccccc6)nc6ccccc6c5=O)cc4)c(OC)c3)=NO2)cc(OC)c1OC (centres undefined)	120%	78.7%	143%	110%	116%	107%	81%	108%	106%	127%	84.7%	104%	86.9%	110%	103%	79.4%	95.6%	82.6%	94.6%	104%
COc1ccc(NC(=O)CSc2nnc(-c3cc(-c4ccccc4)nc4ccccc34)n2-c2ccccc2)cc1	99.7%	84.8%	88.7%	89.3%	99%	90.8%	97.4%	100%	99.2%	98.1%	95.4%	106%	79.3%	93.5%	100%	73.2%	90.8%	73.8%	97.3%	–
COc1ccc(Nc2nnc(SCc3ccccc3F)s2)cc1	111%	92.4%	119%	98.4%	101%	103%	97.7%	104%	106%	108%	103%	116%	102%	103%	104%	85.6%	104%	74.8%	104%	–
COC1=CC(=O)C[C@@H](C)[C@]12Oc1c(Cl)c(OC)cc(OC)c1C2=O	105%	32.9%	85.2%	84.1%	86.8%	93.5%	96.8%	104%	84.5%	66.3%	76.9%	104%	67.8%	95.7%	92.1%	87.5%	84.3%	73.3%	80.8%	–
Nc1n[nH]c(-c2cc(Cl)ccc2O)c1-c1ccccc1	106%	67.9%	82.2%	78%	86.4%	92.3%	102%	94.6%	98.5%	93.8%	78.5%	102%	86%	102%	89.2%	81%	92.2%	66.6%	79.6%	–
Cc1ccc(C(=O)C2=C(O)C(=O)N(Cc3cccnc3)C2c2ccccc2F)o1 (centres undefined)	105%	76.7%	101%	106%	95.8%	98.1%	93.1%	95.1%	95.7%	101%	93.8%	108%	94.6%	105%	91.6%	96.7%	100%	102%	80.8%	–
O=C(Nc1cccc2c(O)c(N=Nc3ccc(S(=O)(=O)Nc4nccs4)cc3)cc(N=Nc3ccc(S(=O)(=O)Nc4nccs4)cc3)c12)C(Cl)Cl	33.8%	143%	138%	92.3%	71.2%	66.2%	78.2%	86.6%	80.6%	110%	60.2%	62.8%	83%	73.6%	63.1%	15.7%	85.2%	89%	66.7%	–
CNC(=O)c1cc(Oc2cccc3nc(Nc4ccc(F)c(Cl)c4)ccc23)ccn1	93.2%	26%	40.2%	62.7%	75.3%	54.5%	87%	55.9%	40%	51.8%	16.5%	81.4%	87.6%	43.6%	26.7%	30.8%	12.3%	25.3%	27%	65.7%
O=C1Nc2ccccc2/C1=C/c1cn(C(=O)c2ccc(Cl)cc2)c2ccccc12	118%	85.7%	118%	77.7%	130%	99.9%	114%	99.4%	99.7%	102%	92.1%	110%	87.7%	99.1%	99.4%	95.7%	97.7%	89.3%	100%	93%
NNC(=O)c1nc(N)n(-c2ccc(S(N)(=O)=O)cc2)n1	92.8%	96.5%	97.8%	88.6%	110%	93.3%	109%	89.2%	97.2%	94.4%	107%	99.9%	92.5%	96.4%	88.8%	89.7%	96.9%	99.2%	93.3%	–
CCOc1ccccc1-n1c(CN2CCN(C(=O)COc3ccc(CNCCCCCCN4C5CCCC4CC(OC(=O)Nc4cc(C)ccc4OC)C5)cc3)CC2)nc2ccccc2c1=O (centres undefined)	-98.5% (active)	-56.9% (active)	-84.9% (active)	-91.1% (active)	-76.8% (active)	-77.1% (active)	-92.6% (active)	-92.8% (active)	-95.6% (active)	-77.6% (active)	-84.4% (active)	-85.6% (active)	-99.2% (active)	-89.9% (active)	-99.2% (active)	-85.6% (active)	-96.5% (active)	-89.3% (active)	-92% (active)	-93% (active)
CNS(=O)(=O)c1n[nH]nc1-c1cc(C(C)(C)C)c(O)c(C(C)(C)C)c1	110%	98.7%	88.3%	103%	114%	99.3%	92.4%	99.4%	84.7%	95.9%	95.3%	108%	80.5%	107%	95.5%	97.2%	94.2%	100%	101%	–
CC/C=C\C/C=C\C[C@H](O)C/C=C1/C(=O)C=C[C@@H]1C/C=C\CCCC(=O)O	35.4%	10.5%	47%	25.6%	68.5%	53.9%	86.2%	32.7%	31.3%	14.3%	48%	12.6%	80.7%	44.3%	-27.9% (active)	30.1%	20.7%	-43.4% (active)	-10.1% (active)	–
